Test results as given in the supplement of paper PMC10849652.
Of roughly 7,900 targets only a part is listed; those with a hit were picked by preference. About 0.6% of all pairs of compound and target were hits. Values without a mark were called inactive.

Compound: C1=CC=C(C=C1)[C@H](COC2=CC3=C(C=C2)NC(=O)N3)NC(=O)C4=CC=CN(C4=O)CC5=CC(=C(C=C5)F)F
Assay: log2 fold change, soluble protein after heating vs DMSO (PISA); higher = thermal stabilisation; K562 cells, 10 uM, 30 min; active = over 0.2 and 3.5 SD of the protein, either way, in both replicates (recomputed)
How it was run: (§1)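 Values are thermal stability changes relative to control samples and are taken from duplicates. They are stated as log2 fold changes. Before quantification by TMTpro 16plex LC-MS/MS with equalised channel sums, K562 cells at 2×10^6 cells/mL were treated with 10 μM compound for 30 min, heated in aliquots for 3 min across 48°C-58°C, pooled, extracted in PBS with 0.5% NP-40 at 4°C, and centrifuged at 21,000xg for 90 min to give the soluble supernatant.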

UniProt Q96GQ5, sequence (Q96GQ5 whole entry, looked up): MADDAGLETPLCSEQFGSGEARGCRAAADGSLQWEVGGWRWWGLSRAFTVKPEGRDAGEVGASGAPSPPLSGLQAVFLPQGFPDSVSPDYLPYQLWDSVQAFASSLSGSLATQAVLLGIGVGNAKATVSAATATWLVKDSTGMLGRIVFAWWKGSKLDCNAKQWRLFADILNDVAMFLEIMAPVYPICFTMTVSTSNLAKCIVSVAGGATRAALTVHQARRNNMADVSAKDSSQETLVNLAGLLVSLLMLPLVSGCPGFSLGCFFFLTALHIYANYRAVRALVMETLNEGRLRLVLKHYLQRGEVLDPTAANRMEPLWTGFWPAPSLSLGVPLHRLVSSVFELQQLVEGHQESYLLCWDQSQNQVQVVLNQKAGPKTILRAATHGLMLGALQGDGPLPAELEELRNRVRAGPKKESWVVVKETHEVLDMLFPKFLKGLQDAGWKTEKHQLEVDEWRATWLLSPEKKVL
UniProt P14854, sequence (P14854 whole entry, looked up): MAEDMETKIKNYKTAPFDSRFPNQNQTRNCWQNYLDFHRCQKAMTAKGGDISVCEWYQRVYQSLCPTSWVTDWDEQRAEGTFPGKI
UniProt Q9UBY8, sequence (Q9UBY8 whole entry, looked up): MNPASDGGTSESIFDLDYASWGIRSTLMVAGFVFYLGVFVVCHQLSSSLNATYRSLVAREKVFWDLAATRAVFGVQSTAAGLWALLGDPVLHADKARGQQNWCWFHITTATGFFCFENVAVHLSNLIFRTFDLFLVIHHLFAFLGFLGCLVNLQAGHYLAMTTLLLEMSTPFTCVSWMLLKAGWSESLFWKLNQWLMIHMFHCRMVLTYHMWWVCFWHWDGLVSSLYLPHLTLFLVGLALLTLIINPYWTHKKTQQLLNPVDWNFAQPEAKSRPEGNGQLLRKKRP
UniProt P51790, sequence (P51790 whole entry, looked up): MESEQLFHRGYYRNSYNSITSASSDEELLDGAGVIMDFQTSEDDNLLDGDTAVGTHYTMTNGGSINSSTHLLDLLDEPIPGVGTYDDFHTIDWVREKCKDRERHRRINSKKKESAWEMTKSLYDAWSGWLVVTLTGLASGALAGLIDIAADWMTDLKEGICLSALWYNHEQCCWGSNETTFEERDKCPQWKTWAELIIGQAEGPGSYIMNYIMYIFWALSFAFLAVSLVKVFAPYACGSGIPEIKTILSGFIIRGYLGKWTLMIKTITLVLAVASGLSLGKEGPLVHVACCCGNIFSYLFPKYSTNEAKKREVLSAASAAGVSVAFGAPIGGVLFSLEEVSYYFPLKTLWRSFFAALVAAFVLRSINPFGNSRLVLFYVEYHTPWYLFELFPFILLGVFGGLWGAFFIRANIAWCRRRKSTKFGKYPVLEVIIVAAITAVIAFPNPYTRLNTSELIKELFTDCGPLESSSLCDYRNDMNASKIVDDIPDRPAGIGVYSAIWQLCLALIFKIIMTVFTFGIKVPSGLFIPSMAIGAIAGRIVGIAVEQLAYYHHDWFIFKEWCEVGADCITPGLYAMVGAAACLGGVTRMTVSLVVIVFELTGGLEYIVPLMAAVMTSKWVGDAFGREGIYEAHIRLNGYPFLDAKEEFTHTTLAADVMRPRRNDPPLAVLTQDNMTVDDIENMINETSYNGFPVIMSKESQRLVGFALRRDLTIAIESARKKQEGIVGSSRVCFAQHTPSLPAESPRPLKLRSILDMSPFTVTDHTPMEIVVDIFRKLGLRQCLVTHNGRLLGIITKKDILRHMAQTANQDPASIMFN
UniProt O15182, sequence (O15182 whole entry, looked up): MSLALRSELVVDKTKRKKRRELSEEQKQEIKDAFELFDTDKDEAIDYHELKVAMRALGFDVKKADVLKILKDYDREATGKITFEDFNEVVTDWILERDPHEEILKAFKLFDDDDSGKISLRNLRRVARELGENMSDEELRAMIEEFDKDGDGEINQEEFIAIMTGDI
UniProt Q9UKF6, sequence (Q9UKF6 whole entry, looked up): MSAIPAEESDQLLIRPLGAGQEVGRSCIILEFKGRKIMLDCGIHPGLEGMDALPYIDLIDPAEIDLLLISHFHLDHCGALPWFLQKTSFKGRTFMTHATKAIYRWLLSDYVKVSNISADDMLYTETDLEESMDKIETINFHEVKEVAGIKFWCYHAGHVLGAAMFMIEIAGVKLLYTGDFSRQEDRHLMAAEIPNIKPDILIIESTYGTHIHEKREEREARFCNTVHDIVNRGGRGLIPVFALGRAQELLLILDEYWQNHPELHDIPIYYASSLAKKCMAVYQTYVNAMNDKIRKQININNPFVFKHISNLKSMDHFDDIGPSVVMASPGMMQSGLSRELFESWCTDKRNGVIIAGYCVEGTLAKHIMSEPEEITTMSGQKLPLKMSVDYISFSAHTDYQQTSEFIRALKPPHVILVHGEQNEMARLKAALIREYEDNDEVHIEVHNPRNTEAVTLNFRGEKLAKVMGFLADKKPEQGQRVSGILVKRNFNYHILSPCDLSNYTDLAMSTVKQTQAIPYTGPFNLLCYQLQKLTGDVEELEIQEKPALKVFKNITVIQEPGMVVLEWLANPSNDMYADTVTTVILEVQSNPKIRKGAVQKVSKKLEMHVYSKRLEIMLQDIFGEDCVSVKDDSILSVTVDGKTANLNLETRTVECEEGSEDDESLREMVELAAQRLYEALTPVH
UniProt P08962, sequence (P08962 whole entry, looked up): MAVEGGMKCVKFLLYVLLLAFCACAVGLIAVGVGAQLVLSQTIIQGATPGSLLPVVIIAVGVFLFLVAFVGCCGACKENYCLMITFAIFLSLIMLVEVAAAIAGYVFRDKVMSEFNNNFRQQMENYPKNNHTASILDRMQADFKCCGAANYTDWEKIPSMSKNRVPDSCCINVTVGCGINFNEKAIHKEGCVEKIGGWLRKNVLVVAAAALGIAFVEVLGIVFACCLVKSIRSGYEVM
UniProt Q96RR4, sequence (Q96RR4 whole entry, looked up): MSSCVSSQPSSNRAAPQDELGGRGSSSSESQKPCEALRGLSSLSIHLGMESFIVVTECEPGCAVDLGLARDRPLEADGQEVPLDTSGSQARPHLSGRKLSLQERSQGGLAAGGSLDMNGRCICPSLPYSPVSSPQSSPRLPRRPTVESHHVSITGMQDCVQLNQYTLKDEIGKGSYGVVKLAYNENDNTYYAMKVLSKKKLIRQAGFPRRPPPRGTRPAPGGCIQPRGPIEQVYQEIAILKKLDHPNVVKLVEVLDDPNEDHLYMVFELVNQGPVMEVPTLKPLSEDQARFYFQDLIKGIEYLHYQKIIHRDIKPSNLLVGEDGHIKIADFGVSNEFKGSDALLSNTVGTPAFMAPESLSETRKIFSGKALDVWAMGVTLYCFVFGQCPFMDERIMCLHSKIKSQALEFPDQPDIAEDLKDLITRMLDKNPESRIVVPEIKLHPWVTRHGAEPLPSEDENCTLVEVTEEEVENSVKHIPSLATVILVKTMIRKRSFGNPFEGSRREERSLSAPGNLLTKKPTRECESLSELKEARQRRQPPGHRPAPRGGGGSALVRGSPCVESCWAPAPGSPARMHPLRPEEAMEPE
UniProt Q9NRR8, sequence (Q9NRR8 whole entry, looked up): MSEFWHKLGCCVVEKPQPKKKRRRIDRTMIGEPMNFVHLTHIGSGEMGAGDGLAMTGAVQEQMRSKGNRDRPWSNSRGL
UniProt Q13555, sequence (Q13555 whole entry, looked up): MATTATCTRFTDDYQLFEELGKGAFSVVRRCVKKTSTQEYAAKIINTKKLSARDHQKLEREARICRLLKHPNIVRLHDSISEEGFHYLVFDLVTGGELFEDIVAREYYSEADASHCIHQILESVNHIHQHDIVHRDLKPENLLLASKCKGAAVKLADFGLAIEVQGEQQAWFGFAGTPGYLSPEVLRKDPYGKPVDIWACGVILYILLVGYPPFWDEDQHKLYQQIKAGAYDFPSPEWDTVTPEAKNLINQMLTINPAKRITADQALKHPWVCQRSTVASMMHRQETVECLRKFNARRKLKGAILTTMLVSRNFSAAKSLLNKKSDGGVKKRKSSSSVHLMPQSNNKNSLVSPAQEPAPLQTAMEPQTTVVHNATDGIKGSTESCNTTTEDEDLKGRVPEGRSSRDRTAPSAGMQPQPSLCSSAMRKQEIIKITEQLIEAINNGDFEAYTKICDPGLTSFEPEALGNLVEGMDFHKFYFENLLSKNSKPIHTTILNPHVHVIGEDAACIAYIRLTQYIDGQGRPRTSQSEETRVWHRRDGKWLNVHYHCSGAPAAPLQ
UniProt P46108, sequence (P46108 whole entry, looked up): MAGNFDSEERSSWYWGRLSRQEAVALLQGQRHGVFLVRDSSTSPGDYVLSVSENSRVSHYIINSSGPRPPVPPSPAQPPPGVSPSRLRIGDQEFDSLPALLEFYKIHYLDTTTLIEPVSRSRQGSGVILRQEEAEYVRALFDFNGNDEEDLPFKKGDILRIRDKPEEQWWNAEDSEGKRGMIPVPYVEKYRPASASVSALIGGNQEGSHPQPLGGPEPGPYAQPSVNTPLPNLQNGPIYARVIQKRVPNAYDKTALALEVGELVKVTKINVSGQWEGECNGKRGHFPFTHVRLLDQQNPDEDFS
UniProt P11802, sequence (P11802 whole entry, looked up): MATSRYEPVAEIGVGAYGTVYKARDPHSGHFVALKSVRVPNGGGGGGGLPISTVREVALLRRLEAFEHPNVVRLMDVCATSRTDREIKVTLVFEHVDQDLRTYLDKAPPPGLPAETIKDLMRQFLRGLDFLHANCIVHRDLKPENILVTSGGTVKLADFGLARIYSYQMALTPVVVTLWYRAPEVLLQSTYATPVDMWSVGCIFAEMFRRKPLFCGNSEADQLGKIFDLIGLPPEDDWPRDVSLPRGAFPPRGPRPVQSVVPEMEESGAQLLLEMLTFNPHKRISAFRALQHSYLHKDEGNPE
UniProt P46527, sequence (P46527 whole entry, looked up): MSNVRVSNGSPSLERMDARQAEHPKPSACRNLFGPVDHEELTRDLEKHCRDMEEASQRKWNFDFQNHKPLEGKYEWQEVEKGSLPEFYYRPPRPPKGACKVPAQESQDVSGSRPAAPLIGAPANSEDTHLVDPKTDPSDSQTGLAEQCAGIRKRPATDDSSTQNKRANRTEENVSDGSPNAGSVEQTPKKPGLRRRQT
UniProt Q9P0B6, sequence (Q9P0B6 whole entry, looked up): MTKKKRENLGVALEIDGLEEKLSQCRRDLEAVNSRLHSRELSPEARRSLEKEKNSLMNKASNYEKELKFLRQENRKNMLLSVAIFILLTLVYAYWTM

Target	log2 fold change
CLASP2 isoform 3 (UniProt O75122)	-0.065
CETN3 (UniProt O15182)	0.019
CLN8 (UniProt Q9UBY8)	0.121
CAMK2G isoform 6 (UniProt Q13555)	-0.017
CLCN3 (UniProt P51790)	0.01
COX6B1 (UniProt P14854)	0.007
CRK (UniProt P46108)	0
CD63 (UniProt P08962)	0.041
CDC42SE1 (UniProt Q9NRR8)	-0.151
CPSF3 (UniProt Q9UKF6)	-0.016
CAMKK2 (UniProt Q96RR4)	-0.047
C16orf58 (UniProt Q96GQ5)	0.023

Compound: CC1=C(SC2=C1C(=N[C@H](C3=NN=C(N32)C)CC(=O)N)C4=CC=C(C=C4)Cl)C
Assay: as above
How it was run: as §1

Target	log2 fold change
CLPTM1L (UniProt Q96KA5)	0.013
CDK17 isoform 2 (UniProt Q00537)	-0.006
COA6 isoform 2 (UniProt Q5JTJ3)	0.08
COX15 (UniProt Q7KZN9)	0.071
CNN3 (UniProt Q15417)	0.18
CHAMP1 (UniProt Q96JM3)	0.044
CPQ (UniProt Q9Y646)	-0.077
CLN5 (UniProt O75503)	-0.007
CES2 isoform 4 (UniProt O00748)	-0.069
CCNC (UniProt P24863)	-0.172
CDKN1B (UniProt P46527)	-0.029
CHEK1 (UniProt O14757)	0.065
CEPT1 (UniProt Q9Y6K0)	0.105
CCDC167 (UniProt Q9P0B6)	-0.037
CDK4 (UniProt P11802)	0.128
CDC25B isoform 4 (UniProt P30305)	0.009
CERS2 (UniProt Q96G23)	0.035
CDKN2AIP (UniProt Q9NXV6)	-0.044

Target	log2 fold change
CNOT1 (UniProt A5YKK6)	0.021
CHP1 (UniProt Q99653)	0.016
CLN3 (UniProt Q13286)	-0.032
CHST11 (UniProt Q9NPF2)	-0.061
CDC42BPB (UniProt Q9Y5S2)	-0.031
CLASP2 isoform 3 (UniProt O75122)	0.053
CETN3 (UniProt O15182)	-0.055
CLN8 (UniProt Q9UBY8)	0.042
CAMK2G isoform 6 (UniProt Q13555)	0.054
CLCN3 (UniProt P51790)	0.025
COX6B1 (UniProt P14854)	0.141
CRK (UniProt P46108)	0.013
CD63 (UniProt P08962)	0.02
CDC42SE1 (UniProt Q9NRR8)	0.016
CPSF3 (UniProt Q9UKF6)	0.024
CAMKK2 (UniProt Q96RR4)	0.388
C16orf58 (UniProt Q96GQ5)	0.025

Compound: CC1=C2C(=CC=C1)N=C(N(C2=O)C3=CC=CC=C3C)CN4C=NC5=C(N=CN=C54)N
Assay: as above
How it was run: as §1

Target	log2 fold change
CLPTM1L (UniProt Q96KA5)	0.024
CDK17 isoform 2 (UniProt Q00537)	-0.049
COA6 isoform 2 (UniProt Q5JTJ3)	0.038
COX15 (UniProt Q7KZN9)	0.036
CNN3 (UniProt Q15417)	0.079
CHAMP1 (UniProt Q96JM3)	0.022
CPQ (UniProt Q9Y646)	-0.078
CES2 isoform 4 (UniProt O00748)	0.061
CCNC (UniProt P24863)	0.01
CDKN1B (UniProt P46527)	-0.036
CHEK1 (UniProt O14757)	0.087
CEPT1 (UniProt Q9Y6K0)	0.074
CDK4 (UniProt P11802)	0.119
CDC25B isoform 4 (UniProt P30305)	0.101
CERS2 (UniProt Q96G23)	-0.012
CDKN2AIP (UniProt Q9NXV6)	-0.008
CNOT1 (UniProt A5YKK6)	0.031

Target	log2 fold change
CHP1 (UniProt Q99653)	-0.058
CLN3 (UniProt Q13286)	-0.315
CHST11 (UniProt Q9NPF2)	0.055
CDC42BPB (UniProt Q9Y5S2)	0.009
CLASP2 isoform 3 (UniProt O75122)	0.091
CETN3 (UniProt O15182)	0.109
CLN8 (UniProt Q9UBY8)	-0.067
CAMK2G isoform 6 (UniProt Q13555)	0.044
CLCN3 (UniProt P51790)	0.064
COX6B1 (UniProt P14854)	0.003
CRK (UniProt P46108)	0.005
CD63 (UniProt P08962)	-0.008
CDC42SE1 (UniProt Q9NRR8)	0.088
CPSF3 (UniProt Q9UKF6)	0.036
CAMKK2 (UniProt Q96RR4)	0.023
C16orf58 (UniProt Q96GQ5)	0.088
